The values below come from PubChem BioAssay (EPA / NIEHS).

One may read the AC50 as the concentration giving half of the maximal activity seen.

Results filed as inconclusive are left out. Activity calls are given as the source filed them. How the source made its calls, unless noted: active means hit-call score of the fitted dose curve at least 0.9, where 1 is the maximum; inconclusive means response in the unintended direction; inactive means score below 0.9.

Assay [1] addresses mouse Estrogen Receptor alpha (Era), Esr1 (gene 13982) (UniProt P19785). Description: NVS_NR_mERa: NovaScreen (NVS) Nuclear Receptor Binding Assay for mouse Estrogen Receptor alpha (Era) (AID 2283378).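 Further: hit means loss of bound radioligand signal relative to DMSO.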 In short, it runs like this: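 Test chemicals competed against a specific radioligand for binding to cell-free mouse Era. Duplicate wells at 25 uM were read 18 hours later by filter-based radiodetection, with loss of signal against DMSO scored as activity.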

The target in assay [2] is human Norepinephrine Transporter (NET), SLC6A2 (gene 6530) (UniProt P23975). Briefly: NVS_TR_hNET: NovaScreen (NVS) Transporter Assay for human Norepinephrine Transporter (NET) (AID 2283377).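 Further: cell-free membrane protein extracted from CHO cells expressing human NET.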 In short, it runs like this:
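Scintillation counts of filter-retained radioligand served as the readout, taken 1 h post-dosing in a cell-free CHO-derived system. Test chemicals ran first at 25 uM in duplicate; confirmed hits were retested across concentrations.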

Assay [3] concerns the target Estrogen receptor (Homo sapiens) (UniProt P03372). Briefly: OT_ERa_GFPERaERE_0480: Odyssey Thera (OT) 8-hour HeLa Transcription Induction Assay for Estrogen Receptor (AID 2283381; active means hit-call score of the fitted dose curve at least 0.9, where 1 is the maximum; inactive means score below 0.9). The essentials: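 Cells (HeLa) receive compound; after 8 h, reporter fluorescence is imaged and quantified by high-content analysis. Gain-of-signal relative to DMSO gives the endpoint.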
For assay [4] the target is unchanged. Briefly: OT_ERa_GFPERaERE_0120: Odyssey Thera (OT) 2-hour HeLa Transcription Induction Assay for Estrogen Receptor (AID 2283382). The essentials:
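Measures ESR1 pathway reporter gain-of-signal in HeLa cells after a 2-hour treatment, detected as fluorescent protein induction by microscopy, DMSO as baseline.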

Assay [5] deals with Retinoic acid receptor RXR-alpha (Homo sapiens) (UniProt P19793). Briefly: OT_NURR1_NURR1RXRa_0480: Odyssey Thera (OT) 8-hour HEK293T Protein Complementation Assay for Nurr1/retinoid X receptor (RXR) (AID 2283385). The essentials:
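Compounds are applied to HEK293T cells carrying Nurr1 and RXRα linked to reporter fragments. After 8 h, fluorescence intensity reports heterodimer formation, with DMSO as baseline.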

For assay [6] the target is unchanged. Briefly: OT_NURR1_NURR1RXRa_1440: Odyssey Thera (OT) 24-hour HEK293T Protein Complementation Assay for Nurr1/retinoid X receptor (RXR) (AID 2283386). In short, it runs like this: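 Measured as fluorescence from a reconstituted split reporter, this 24 h HEK293T complementation assay scores compound-induced gain of Nurr1/RXRα association relative to DMSO.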
Assay [7] concerns the target Peroxisome proliferator-activated receptor gamma (Homo sapiens) (UniProt P37231). Description: OT_PPARg_PPARgSRC1_0480: Odyssey Thera (OT) 8-hour Protein-Complementation Assay for Peroxisome Proliferator-activated Receptor Gamma / SRC-1 Co-activator (AID 2283387).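 Further: nuclear to cytoplasmic split Venus YFP fluorescence ratio reporting PPARg SRC-1 interaction.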 In short, it runs like this: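 Protein-fragment complementation of split Venus YFP reports PPARg/SRC-1 interaction in HEK293T (transfected 48 h before treatment), exposed 8 h. Readout: N/C fluorescence ratio at 488 nm from imaging, Draq5 for segmentation, positive fit relative to DMSO.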

Assay [8] has the same target. Briefly: OT_PPARg_PPARgSRC1_1440: Odyssey Thera (OT) 24-hour Protein-Complementation Assay for Peroxisome Proliferator-activated Receptor Gamma/ SRC-1 Co-activator (AID 2283388).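 Further: nuclear to cytoplasmic ratio of reconstituted Venus YFP fluorescence in fixed imaged cells.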 The essentials: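 Transient HEK293T, YFP fragments 1-158/159-239 (mutant IFP1/IFP2) fused to PPARg/SRC-1; 24 h dosing; fix 4% formaldehyde, Draq5; Opera imaging 488/635 nm; N/C ratio, gain vs DMSO.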

Assay [9] has as its target Estrogen receptor beta (Homo sapiens) (UniProt Q92731). Description: OT_ER_ERbERb_1440: Odyssey Thera (OT) 24-hour HEK293T Protein-Complementation Assay for Estrogen Receptor-beta/-beta Homodimer (AID 2283380).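 Further: fluorescence gain from ER beta LBD homodimer complementation read by laser scanning cytometry; scored as signal increase over DMSO baseline for both agonists and antagonists.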 The essentials: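 Fluorescence increase, nuclear for agonists or whole-cell for antagonists, relative to DMSO vehicle, quantified by laser scanning cytometer after fixation and Draq5 staining. Readout from 24 h treatment of HEK293T cells carrying complementation-paired ER beta LBD (aa 310-547).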

The target in assay [10] is Bile acid receptor (Homo sapiens) (UniProt Q96RI1). Briefly: OT_FXR_FXRSRC1_0480: Odyssey Thera (OT) 8-hour HEK293T Protein-Complementation Assay for Farnesoid X receptor/SRC-1 Co-activator (AID 2283383). In short, it runs like this:
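Co-activator recruitment to FXR was measured in living HEK293T cells, where interaction of the two fused partners restored an active fluorescent reporter. Signal gain after 8 h treatment was referenced to DMSO.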

Sequence of mouse Estrogen Receptor alpha (Era), Esr1 (gene 13982) (P19785 whole entry, looked up): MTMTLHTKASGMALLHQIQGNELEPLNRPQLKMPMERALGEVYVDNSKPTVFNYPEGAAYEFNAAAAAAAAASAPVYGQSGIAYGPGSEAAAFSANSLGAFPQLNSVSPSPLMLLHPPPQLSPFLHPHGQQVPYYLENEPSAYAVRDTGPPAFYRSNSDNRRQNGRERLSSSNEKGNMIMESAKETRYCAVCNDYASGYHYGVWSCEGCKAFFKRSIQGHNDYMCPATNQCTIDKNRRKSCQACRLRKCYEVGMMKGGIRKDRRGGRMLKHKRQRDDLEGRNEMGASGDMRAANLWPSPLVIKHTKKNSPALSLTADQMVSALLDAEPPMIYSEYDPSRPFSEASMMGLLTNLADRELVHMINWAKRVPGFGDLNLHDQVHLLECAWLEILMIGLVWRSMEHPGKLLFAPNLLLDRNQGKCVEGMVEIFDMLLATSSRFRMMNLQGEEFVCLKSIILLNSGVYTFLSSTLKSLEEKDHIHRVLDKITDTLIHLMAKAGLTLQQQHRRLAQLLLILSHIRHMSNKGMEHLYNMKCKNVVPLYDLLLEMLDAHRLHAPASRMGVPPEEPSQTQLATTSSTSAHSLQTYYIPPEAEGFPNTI
Sequence of Estrogen receptor beta (Homo sapiens) (Q92731 whole entry, looked up, the tested form may be a part): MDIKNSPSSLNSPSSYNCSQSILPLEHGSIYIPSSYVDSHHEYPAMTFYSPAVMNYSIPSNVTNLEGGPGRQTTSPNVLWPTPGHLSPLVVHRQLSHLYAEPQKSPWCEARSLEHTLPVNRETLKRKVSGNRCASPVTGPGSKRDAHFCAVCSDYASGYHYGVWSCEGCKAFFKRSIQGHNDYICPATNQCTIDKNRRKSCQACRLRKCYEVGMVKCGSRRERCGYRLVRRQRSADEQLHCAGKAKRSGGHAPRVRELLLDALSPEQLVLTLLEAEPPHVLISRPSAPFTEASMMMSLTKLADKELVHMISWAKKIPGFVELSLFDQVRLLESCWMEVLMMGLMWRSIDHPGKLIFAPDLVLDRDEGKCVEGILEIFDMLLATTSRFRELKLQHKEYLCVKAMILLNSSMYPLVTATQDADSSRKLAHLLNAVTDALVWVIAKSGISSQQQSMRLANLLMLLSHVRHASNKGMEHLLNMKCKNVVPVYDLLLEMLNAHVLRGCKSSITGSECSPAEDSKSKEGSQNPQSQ
Sequence of Retinoic acid receptor RXR-alpha (Homo sapiens) (P19793 whole entry, looked up, the tested form may be a part): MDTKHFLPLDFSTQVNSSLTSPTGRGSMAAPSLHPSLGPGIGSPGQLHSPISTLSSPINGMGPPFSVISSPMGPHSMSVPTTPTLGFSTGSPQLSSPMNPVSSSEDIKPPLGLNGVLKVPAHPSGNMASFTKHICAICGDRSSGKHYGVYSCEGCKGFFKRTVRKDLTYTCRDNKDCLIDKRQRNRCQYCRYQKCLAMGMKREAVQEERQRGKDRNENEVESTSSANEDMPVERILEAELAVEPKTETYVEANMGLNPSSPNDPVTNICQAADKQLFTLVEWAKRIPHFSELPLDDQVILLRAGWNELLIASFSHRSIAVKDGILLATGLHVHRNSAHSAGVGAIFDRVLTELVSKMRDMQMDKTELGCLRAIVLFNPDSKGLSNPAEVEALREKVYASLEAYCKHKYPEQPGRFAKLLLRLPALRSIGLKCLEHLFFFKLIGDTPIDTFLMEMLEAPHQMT
Sequence of Peroxisome proliferator-activated receptor gamma (Homo sapiens) (P37231 whole entry, looked up, the tested form may be a part): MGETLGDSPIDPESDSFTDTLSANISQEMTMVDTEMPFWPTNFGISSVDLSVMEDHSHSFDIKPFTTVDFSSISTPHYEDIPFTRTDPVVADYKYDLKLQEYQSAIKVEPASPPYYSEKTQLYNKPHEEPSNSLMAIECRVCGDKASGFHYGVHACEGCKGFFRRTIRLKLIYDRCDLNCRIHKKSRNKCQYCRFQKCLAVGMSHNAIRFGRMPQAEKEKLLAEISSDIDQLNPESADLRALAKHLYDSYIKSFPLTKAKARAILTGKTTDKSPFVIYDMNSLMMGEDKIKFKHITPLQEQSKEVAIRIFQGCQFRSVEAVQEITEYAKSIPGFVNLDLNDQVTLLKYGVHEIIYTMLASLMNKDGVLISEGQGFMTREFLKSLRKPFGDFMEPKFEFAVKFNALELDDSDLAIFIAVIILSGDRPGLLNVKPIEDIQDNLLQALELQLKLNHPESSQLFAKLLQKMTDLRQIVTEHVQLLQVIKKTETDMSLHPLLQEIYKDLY
Sequence of Bile acid receptor (Homo sapiens) (Q96RI1 whole entry, looked up, the tested form may be a part): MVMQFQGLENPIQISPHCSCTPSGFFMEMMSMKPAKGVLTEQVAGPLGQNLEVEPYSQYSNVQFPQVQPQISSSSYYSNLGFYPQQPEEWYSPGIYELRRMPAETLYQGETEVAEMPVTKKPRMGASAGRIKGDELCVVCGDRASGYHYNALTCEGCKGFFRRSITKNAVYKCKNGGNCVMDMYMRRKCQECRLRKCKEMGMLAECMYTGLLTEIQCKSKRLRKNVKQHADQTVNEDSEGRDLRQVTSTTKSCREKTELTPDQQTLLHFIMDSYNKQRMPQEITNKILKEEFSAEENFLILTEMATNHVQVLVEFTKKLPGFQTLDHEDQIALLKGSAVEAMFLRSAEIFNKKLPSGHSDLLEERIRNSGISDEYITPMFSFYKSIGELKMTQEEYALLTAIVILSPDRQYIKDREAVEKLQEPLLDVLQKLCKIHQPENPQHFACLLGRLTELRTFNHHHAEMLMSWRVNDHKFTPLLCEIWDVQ
Sequence of Estrogen receptor (Homo sapiens) (P03372 whole entry, looked up): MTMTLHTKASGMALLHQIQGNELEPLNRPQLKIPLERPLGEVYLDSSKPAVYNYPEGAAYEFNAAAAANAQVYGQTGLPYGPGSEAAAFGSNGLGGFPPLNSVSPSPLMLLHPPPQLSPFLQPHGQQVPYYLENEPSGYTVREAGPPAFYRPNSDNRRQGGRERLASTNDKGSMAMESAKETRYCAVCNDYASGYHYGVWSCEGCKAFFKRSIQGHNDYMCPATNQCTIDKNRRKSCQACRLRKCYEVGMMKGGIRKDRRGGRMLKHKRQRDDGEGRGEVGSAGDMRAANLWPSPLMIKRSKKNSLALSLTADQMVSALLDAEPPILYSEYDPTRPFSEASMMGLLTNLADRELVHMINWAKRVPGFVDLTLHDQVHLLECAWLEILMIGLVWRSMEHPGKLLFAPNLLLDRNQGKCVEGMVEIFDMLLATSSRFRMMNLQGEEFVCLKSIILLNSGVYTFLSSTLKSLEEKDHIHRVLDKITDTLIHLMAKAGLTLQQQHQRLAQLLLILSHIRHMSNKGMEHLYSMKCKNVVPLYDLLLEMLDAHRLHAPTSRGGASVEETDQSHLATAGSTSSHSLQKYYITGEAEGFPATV
Sequence of human Norepinephrine Transporter (NET), SLC6A2 (gene 6530) (P23975 whole entry, looked up): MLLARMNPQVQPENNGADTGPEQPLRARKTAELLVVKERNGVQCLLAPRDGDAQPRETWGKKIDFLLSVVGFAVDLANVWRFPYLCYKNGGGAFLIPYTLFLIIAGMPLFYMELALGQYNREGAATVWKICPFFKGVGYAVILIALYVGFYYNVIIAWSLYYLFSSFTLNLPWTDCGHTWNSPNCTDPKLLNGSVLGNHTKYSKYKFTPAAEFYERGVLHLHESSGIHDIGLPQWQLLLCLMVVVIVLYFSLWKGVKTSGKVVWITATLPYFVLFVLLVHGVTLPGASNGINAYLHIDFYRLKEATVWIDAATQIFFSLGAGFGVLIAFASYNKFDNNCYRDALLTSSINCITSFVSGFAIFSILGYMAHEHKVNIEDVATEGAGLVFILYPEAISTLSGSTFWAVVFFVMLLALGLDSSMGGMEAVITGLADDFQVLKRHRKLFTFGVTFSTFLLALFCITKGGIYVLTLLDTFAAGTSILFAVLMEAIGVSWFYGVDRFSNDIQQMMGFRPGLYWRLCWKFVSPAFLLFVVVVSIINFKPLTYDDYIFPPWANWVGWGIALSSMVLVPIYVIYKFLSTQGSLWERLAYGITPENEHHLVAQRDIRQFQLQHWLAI

Take `CCOC(=O)N1CCC(=C2c3ccc(Cl)cc3CCc3cccnc32)CC1`: the call in assay [1] was inactive.
On the same count and under the same terms, under `C=CC(C)(CCC=C(C)C)OC(=O)CC(C)C` (stereo unspecified) stands “inactive”.
`C#CC1(O)CC[C@H]2[C@@H]3CCC4=CCCC[C@@H]4[C@H]3CC[C@@]21C` (stereo partly specified): the half-maximal activity concentration (AC50) in assay [1] is 6.99 µM (active).
For `O=[N+]([O-])c1ccc(CO)cc1`, the result in assay [2] was inactive.
Take `Cc1cccc(N(C)C(=S)Oc2ccc3ccccc3c2)c1`: the compound was classed as inactive in assay [1].
Still for that read-out and setting: next, `O=C1CCCCCN1SSN1CCCCCC1=O`: “inactive”.
As to `NC(CO)(CO)CO`, the outcome in [1], in assay [3], in assay [4], in [5], in [6] and in assay [7] was inactive. Also, the call in assay [8] was inactive.
`O=C(c1ccc(O)cc1)c1ccc(O)cc1O`: the concentration at half-maximal activity (AC50) in assay [1] is 1.29 µM (active).
On to `C=C[C@](C)(O)CC[C@@H]1[C@@]2(C)CCCC(C)(C)[C@@H]2CC[C@@]1(C)O`, for which the compound was classed as inactive in [1].
For `CN(C)c1ccc(N=Nc2ccccc2C(=O)O)cc1`, the compound was classed as inactive in assay [1], in [9], in assay [3], in assay [4], in [5] and in [6]. The call in [7] and in assay [8] was inactive.
Turning to `CCC(=O)Oc1ccc(/C(CC)=C(\CC)c2ccc(OC(=O)CC)cc2)cc1`, the AC50 in [1] is 0.0132 µM (active).
The same measure, in the same setting: under `COc1ccc(C(Cl)=C(c2ccc(OC)cc2)c2ccc(OC)cc2)cc1` stands 4.88 µM (active).
With `NC(=O)c1ccccc1O`, the outcome in [9], in assay [3], in assay [4], in [10], in [5] and in assay [6] was inactive. The compound was classed as inactive in [7] and in assay [8].
Consider `CCCCOCCOC(=O)COc1nc(Cl)c(Cl)cc1Cl`, for which the outcome in [3], in [4], in assay [10], in assay [6], in [7] and in [8] was inactive.
With `CCCCCc1ccc(Cl)cc1`, the compound was called inactive in assay [3], in [4], in assay [10], in assay [5], in assay [6] and in [7]. The compound was called inactive in [8].
As for `CC(C)(C)c1ccc(N)cc1`, the result in [9], in assay [3], in [4], in assay [5], in assay [6] and in [7] was inactive. Moreover, in [8], the call was inactive.
Take `Cc1cc(C)c(C(=O)O)c(C)c1`: the outcome in assay [9], in [6], in assay [7] and in assay [8] was inactive. In addition, the concentration at half-maximal activity (AC50) in assay [3] is 93 µM (active); in assay [4] it was 94.2 µM (active).
`C=C1C2CCC(C2)C1(C)C` (stereo unspecified): the compound was classed as inactive in [9], in assay [3], in assay [4], in assay [7] and in assay [8].
As to `CCOC(=O)Cc1cccc2ccccc12`, the compound was classed as inactive in assay [9], in assay [3], in assay [4], in assay [5], in assay [6] and in assay [7]. Moreover, the compound was classed as inactive in assay [8].
